High-throughput results from PubChem BioAssay.
Autofluor counter: compound fluorescence in toxin protease inhibitor counterscreen. compound autofluorescence counterscreen, microsphere flow cytometry; stronger effect = higher value. fluorescence intensity (concentration not given with the values). hit rate 3.1% among 360,000; in the data active = fluorescence intensity above about 16000; inconclusive = no clear call, values can overlap the other calls
Anthrax LF prot: inhibitors of Bacillus anthracis lethal factor protease; P15917; multiplex microsphere protease cleavage assay, LF; inhibition, % at 10 µM; hit rate 0.12% among 360,000; AID 588501; note: plate controls were buffer without enzyme for full effect and enzyme alone for no effect
BoNT F protease: inhibitors of Botulinum neurotoxin F light chain protease. inhibition, % at 10 µM. Multiplex microsphere protease cleavage assay, flow cytometry. hit rate 0.22% among 360,000; in the data active = inhibition above about 35%, passing the limit was not always enough; inconclusive = no clear call, values can overlap the other calls; note: plate controls were buffer without enzyme for full effect and enzyme alone for no effect
BoNT A protease: blocks Botulinum neurotoxin A light chain protease; inhibition, % at 10 µM; hit rate 0.17% among 360,000; multiplex microsphere protease substrate cleavage, flow cytometry; AID 588499; note: plate controls were buffer without enzyme for full effect and enzyme alone for no effect
BoNT-A LC CP1: blocks botulinum neurotoxin A light chain protease; inhibition, % at 10 µM; shares compounds with BoNT F protease; multiplex microsphere protease assay, flow cytometry; hit rate 3% among 720; in the data active = inhibition above about 32%
BoNTF LC inh 1: blocks botulinum neurotoxin F light chain protease; shares compounds with BoNT F protease; multiplex microsphere protease cleavage assay, flow cytometry; inhibition, % at 10 µM; 720 tested, under 10 active; call rule not given here
Anthrax LF CP1: blocks anthrax lethal factor protease | shares compounds with BoNT F protease | inhibition, % at 10 µM | AID 602142 | multiplex microsphere protease cleavage assay, LF | 720 tested, under 10 active; call rule not given here
* = called active by the depositor. This is a sample that favours compounds with a hit; in the whole collection about 3.5% have one here. Cut-off read from the data, not from the text of the source, unless noted: active = inhibition above about 30%; inconclusive = no clear call, values can overlap the other calls; inactive = below that.

`CN(CC(=O)Nc1cccc(F)c1)C(=O)c1cccnc1Sc1ccccc1Cl` gave Autofluor counter inconclusive, Anthrax LF prot 1, BoNT F protease 0, BoNT A protease 38*, BoNT-A LC CP1 2, BoNTF LC inh 1 6 and Anthrax LF CP1 5.
Cc1nc2ccccc2n1CC(O)Cn1c2ccccc2c2ccccc21 (stereo not drawn) was read as Autofluor counter 15620, Anthrax LF prot -4, BoNT F protease 4 and BoNT A protease inconclusive.
`O=C(NCc1ccc2c(c1)OCO2)c1ccco1` gave Autofluor counter 4800, Anthrax LF prot 2, BoNT F protease -2 and BoNT A protease 0.
Screening COC(=O)C1Cc2ccccc2CN1S(=O)(=O)c1ccc(C)cc1 (stereo not drawn) returned Autofluor counter 3884, Anthrax LF prot -7, BoNT F protease 36*, BoNT A protease 1, BoNT-A LC CP1 1, BoNTF LC inh 1 4 and Anthrax LF CP1 -3.
`CCOc1cc(CNCCc2ccccc2F)ccc1OC` gave Autofluor counter 3522, Anthrax LF prot 13, BoNT F protease 83*, BoNT A protease 10, BoNT-A LC CP1 0, BoNTF LC inh 1 -5 and Anthrax LF CP1 -4.
Screening Cc1ccc(C(=O)Nc2scc(-c3ccccc3)c2C(=O)O)cc1 returned Autofluor counter 3585, Anthrax LF prot 11, BoNT F protease 36*, BoNT A protease 5, BoNT-A LC CP1 0, BoNTF LC inh 1 -4 and Anthrax LF CP1 6.
Screening C[n+]1cn(CC(O)COCc2ccccc2)c2ccccc21 (stereo not drawn) returned Autofluor counter 10066, Anthrax LF prot 0, BoNT F protease -2 and BoNT A protease 0.
Screening Cc1ccccc1NS(=O)(=O)c1cccc(C(=O)Nc2cccc(C(=O)O)c2)c1 returned Autofluor counter 4073, Anthrax LF prot 5, BoNT F protease inconclusive, BoNT A protease -2, BoNT-A LC CP1 -1, BoNTF LC inh 1 -4 and Anthrax LF CP1 -1.
`C[C@H](CO)N1C[C@H](C)[C@@H](CN(C)CC2CCCCC2)Oc2c(NS(=O)(=O)c3ccc(F)cc3)cccc2C1=O` gave Autofluor counter 3567, Anthrax LF prot -2, BoNT F protease -1 and BoNT A protease 0.
Screening CCCS(=O)(=O)NCc1ccc2c(c1)cc(C)n2C returned Autofluor counter inconclusive, Anthrax LF prot 3, BoNT F protease -41, BoNT A protease 69*, BoNT-A LC CP1 1, BoNTF LC inh 1 -14 and Anthrax LF CP1 -2.
`CC1Oc2ccccc2N(CC(=O)NC2CCCC2)C1=O` (stereo not drawn) gave Autofluor counter 3948, Anthrax LF prot -1, BoNT F protease 35*, BoNT A protease 1, BoNT-A LC CP1 -2, BoNTF LC inh 1 -3 and Anthrax LF CP1 3.
Screening O=C(O)CC1(CC(=O)Nc2ccc(C(F)(F)F)cc2)CCCC1 returned Autofluor counter 4111, Anthrax LF prot 4, BoNT F protease 40*, BoNT A protease 2, BoNT-A LC CP1 1, BoNTF LC inh 1 -2 and Anthrax LF CP1 2.
`Cc1nc2cc(F)ccc2n1C1CCN(Cc2nnnn2CCc2ccccc2)CC1` gave Autofluor counter 4226, Anthrax LF prot -2, BoNT F protease 42*, BoNT A protease 1, BoNT-A LC CP1 0, BoNTF LC inh 1 1 and Anthrax LF CP1 1.
Screening O=C(Nc1ccccc1O)c1cccc(S(=O)(=O)Nc2ccccc2O)c1 returned Autofluor counter 6544, Anthrax LF prot 4, BoNT F protease -9, BoNT A protease 0, BoNT-A LC CP1 -2, BoNTF LC inh 1 -21 and Anthrax LF CP1 -2.
`Cc1onc(-c2ccccc2)c1C(=O)N1CCCSC1=Nc1ccccc1` gave Autofluor counter 3264, Anthrax LF prot 2, BoNT F protease -7 and BoNT A protease 0.
COc1ccc2nc(C)cc(NCc3ccc(F)cc3)c2c1 was read as Autofluor counter 84261*, Anthrax LF prot 14, BoNT F protease 134*, BoNT A protease 16, BoNT-A LC CP1 -11, BoNTF LC inh 1 74* and Anthrax LF CP1 7.
COc1ccc(C(=O)NCC2CCCO2)cc1 (stereo not drawn) was read as Autofluor counter 2090, Anthrax LF prot 0, BoNT F protease 36*, BoNT A protease 2, BoNT-A LC CP1 0, BoNTF LC inh 1 -1 and Anthrax LF CP1 -2.
`COc1ccc2cc(C(c3nnnn3Cc3ccc(F)cc3)N3CCCCCC3)c(=O)[nH]c2c1` (stereo not drawn) gave Autofluor counter 12405, Anthrax LF prot 5, BoNT F protease 6 and BoNT A protease 6.
For Nc1nccnc1C(=O)OCC(=O)NCCc1ccc(Cl)cc1 the results were Autofluor counter 8772, Anthrax LF prot -4, BoNT F protease -11 and BoNT A protease 0.
CCOC(=O)c1cnn(CCOC(=O)C(C)(C)C)c1NC(=O)C(C)(C)C was read as Autofluor counter 9307, Anthrax LF prot -25, BoNT F protease 43*, BoNT A protease 36*, BoNT-A LC CP1 0, BoNTF LC inh 1 -2 and Anthrax LF CP1 -3.
For CCOc1ccc(-c2nc(CSc3nncs3)cs2)cc1OC the results were Autofluor counter inconclusive, Anthrax LF prot -28, BoNT F protease 41*, BoNT A protease 25, BoNT-A LC CP1 -1, BoNTF LC inh 1 -6 and Anthrax LF CP1 -8.
C=CCn1c(SCC(=O)Nc2nc(C)cs2)nnc1C(CO)NC(=O)c1ccccc1 (stereo not drawn) was read as Autofluor counter 4560, Anthrax LF prot 1, BoNT F protease 30, BoNT A protease 2, BoNT-A LC CP1 -1, BoNTF LC inh 1 2 and Anthrax LF CP1 -3.
Screening COc1cc(NC(=O)CSc2nc(=O)n(CCN3CCOCC3)c3c2CCCC3)cc(OC)c1 returned Autofluor counter 4599, Anthrax LF prot 0, BoNT F protease inconclusive and BoNT A protease 4.
`CCCCOc1ccc(-c2ncc(N)cn2)cc1` gave Autofluor counter 3821, Anthrax LF prot 12, BoNT F protease 5 and BoNT A protease -1.
O=C(C[C@@H]1C/C=C/CC[C@H](Cc2ccc(F)cc2)C(=O)OC[C@@H](Cc2ccccc2)NC1=O)N[C@H](CO)Cc1ccccc1 was read as Autofluor counter 4116, Anthrax LF prot -6, BoNT F protease -2 and BoNT A protease 0.
For COC(=O)CCSc1cc([N+](=O)[O-])cc2c1c(C1OCCO1)nn2-c1ccccc1 the results were Autofluor counter 2047, Anthrax LF prot 14, BoNT F protease 5, BoNT A protease 33*, BoNT-A LC CP1 8, BoNTF LC inh 1 0 and Anthrax LF CP1 2.
Nc1ccccc1NC1CCCCC1 was read as Autofluor counter 2264, Anthrax LF prot 15, BoNT F protease -30, BoNT A protease 74*, BoNT-A LC CP1 17, BoNTF LC inh 1 -16 and Anthrax LF CP1 15.
`Cc1cccc(NC(=O)c2cccc(S(=O)(=O)Nc3ccccc3C(=O)O)c2)c1` gave Autofluor counter 3303, Anthrax LF prot -7, BoNT F protease -48, BoNT A protease -3, BoNT-A LC CP1 1, BoNTF LC inh 1 -6 and Anthrax LF CP1 -2.
`O=C(OCC(=O)N1CCN(S(=O)(=O)c2ccc(Cl)cc2)CC1)C1CC1` gave Autofluor counter 3455, Anthrax LF prot 1, BoNT F protease -5 and BoNT A protease 0.
For Cc1cccc(N=c2c([N+](=O)[O-])nn(-c3ccc(Cl)cc3)n2O)c1 the results were Autofluor counter 5084, Anthrax LF prot -11, BoNT F protease -1 and BoNT A protease 0.
For COc1ccc(NS(=O)(=O)c2cccc(C(=O)Nc3cccc(C(=O)O)c3)c2)cc1 the results were Autofluor counter 4059, Anthrax LF prot -10, BoNT F protease inconclusive, BoNT A protease -2, BoNT-A LC CP1 1, BoNTF LC inh 1 15 and Anthrax LF CP1 -4.
